In PubChem BioAssay AID1159580 (chemical genetic matrix, 2015):
Screen size: about 5,500 compounds; about 2,000 (36%) were called active. Another 18% or so got no clear call; they are omitted. Cut-off read from the data, not from the text of the source: active = normalized growth mostly below about 0.91 (no sharp cut-off); inconclusive = no clear call, values can overlap the other calls; inactive = mostly above about 0.92. This is one part of the list.

Assay: chemical genetic growth profiling, strain panel (AID 1159580);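 note: tested at 20 µM; growth read once vehicle control cultures reached saturation at 30 °C; 1 = growth at the plate median or of vehicle wells; lower values mean less growth of the strain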
Conditions: S. cerevisiae deletion strains, growth OD

Measured: normalized growth

C[Se]C[C@H](N)C(=O)O
inactive: locus YAL013W, strain DEP1, stronger effect = lower value 0.981 | locus YAL040C, strain CLN3, stronger effect = lower value 1.05 | locus YCL061C, strain MRC1 (second series), stronger effect = lower value 0.983 | locus YDR150W, strain NUM1, stronger effect = lower value 1 | locus YDR363W, strain ESC2, stronger effect = lower value 0.949 | locus YER002W, strain NOP16, stronger effect = lower value 0.984 | locus YNL175C, strain NOP13, stronger effect = lower value 0.953 | locus YNL197C, strain WHI3, stronger effect = lower value 0.981 | locus YNL224C, strain SQS1, stronger effect = lower value 0.97 | locus YNL322C, strain KRE1, stronger effect = lower value 0.981 | locus YOR083W, strain WHI5 (second series), stronger effect = lower value 0.984 | locus YPL241C, strain CIN2, stronger effect = lower value 0.983
